Activity calls are given as the source filed them.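 The calls were made as follows: active = blocks over 60% of fluorescent estradiol binding at 10 µM; inactive = the rest.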
Target: G-protein coupled estrogen receptor 1 (Homo sapiens) (UniProt Q99527)
Experiment: GPR30 competitive binders vs fluorescent estrogen, primary screen, cell-based, Cos7 GPR30-GFP, flow cytometry, 10 µM (AID 1212)
Conditions: fluorescent estrogen competition, at 10 µM; stronger effect = higher value

Row | SMILES | inhibition | outcome
1 | Cc1c(Cc2ccccc2)c(=O)n2c([nH]c3ccccc32)c1C#N | 8% (inactive) | –
2 | COc1cc([C@@H]2Nc3ccc(S(=O)(=O)Nc4ccccc4F)cc3[C@@H]3C=CC[C@@H]32)cc(OC)c1OC | 17% (inactive) | –
3 | COc1ccc(-n2cc3c(c(C#N)c2=N)CC(C)(C)CC3=O)cc1 | – | inactive
4 | CSC(=O)CNC1(Cc2ccc(O)cc2)CCCCC1 | – | inactive
5 | Cc1cc(C(C)CO)cc(C(C)(C)C)c1O (configuration not stated) | – | inactive
6 | O=C(O)c1ccc([N+](=O)[O-])c2c1NC(c1ccccc1)C1CC=CC21 (configuration not stated) | 100% (active) | –
7 | CCOc1cc2c(cc1OCC)C(C(CC)CC)NCC2 (configuration not stated) | – | inactive
8 | COc1ccc(C2(CNCC(N)=O)CCCC2)cc1OC | – | inactive
9 | CCOC(=O)c1ccc2c(c1)C1C=CCC1C(c1cccc([N+](=O)[O-])c1)N2 (configuration not stated) | 48% (inactive) | –
10 | COc1cc2c(c([N+](=O)[O-])c1)NC(c1ccc(Br)cc1)C1CC=CC21 (configuration not stated) | – | inactive
11 | CC1(C)Cc2[nH]c(=O)c(C(=O)O)cc2CO1 | – | inactive
12 | CCCCCCc1cc2c3c(c(=O)oc2cc1OCC(=O)OC)CCC3 | – | inactive
13 | CCOc1ccc(NS(=O)(=O)c2ccc3c(c2)[C@H]2C=CC[C@H]2[C@@H](c2ccc(C(=O)O)cc2)N3)cc1 | 100% (active) | –
14 | COc1ccc(NS(=O)(=O)c2ccc3c(c2)[C@H]2C=CC[C@H]2[C@@H](c2cccc(OC)c2OC)N3)cc1 | 44% (inactive) | –
15 | Cc1ccc(-n2cc3c(c(C#N)c2=N)CC(C)(C)CC3=O)cc1 | – | inactive
16 | COc1cc([N+](=O)[O-])cc2c1NC(c1ccc(Cl)cc1)C1CC=CC21 (configuration not stated) | 9% (inactive) | –
17 | COc1cc(C2C3C(C)N(C)C(=O)N(C)C3N(C)C(=O)N2C)ccc1O (configuration not stated) | – | inactive
18 | Oc1ccc2c(c1)c1c3n2CCNC3CCC1 (configuration not stated) | – | inactive
19 | COc1cc2c(cc1OC)C(Cc1ccc(O)cc1)N(C)CC2 (configuration not stated) | 1% (inactive) | –
20 | COc1ccc2[nH]c3c(c2c1)CCNC3=O | 15% (inactive) | –
21 | O=c1oc2c(CN3CCCC3)c(O)ccc2c2c1CCC2 | – | inactive
22 | COc1cc(C2CC(=O)Nc3c2ccc2ccccc32)cc(Cl)c1O (configuration not stated) | 3% (inactive) | –
23 | CCCc1c(C(=O)OCC)[nH]c2c1C(=O)CC(c1ccccc1)C2 (configuration not stated) | – | inactive
24 | CC1(C)C=C(c2ccc(O)cc2)CC(C)(C)N1 | – | inactive
25 | CCOc1cc2c(cc1OCC)C(C1CCCCC1)NCC2 (configuration not stated) | – | inactive
26 | COc1cc2c(cc1OC)CC(C)(C)N(Cc1ccco1)C2 | 5% (inactive) | –
27 | N#Cc1c2c(c(=O)n3c1[nH]c1ccccc13)CCCC2 | 15% (inactive) | –

— PubChem BioAssay AID1212 (NMMLSC, 2008)
